Compound activity as filed in PubChem.
Rows were chosen to be rich in hits. Some 1.9% of all compounds tested hit in one or more screens of this group.
Yeast superoxide = lowers age-related superoxide in aged yeast cells | actives 0.18% (n = 330,000) | S. cerevisiae aged cells, superoxide DHE fluorescence; hits give low values | superoxide response (% of plate mean), % at 10 µM;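 active = superoxide response under a set limit, about three screen SD below normal, cut at about 65% in these data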;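 also: yeast aged for seven days with compound at 30 °C before DHE staining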
MCL1 BIM primary = MCL1-BIM-BH3 interaction inhibition (human); actives 0.68% (n = 320,000); GST-MCL1 / FITC-Bim-BH3 fluorescence polarization; Q07820; inhibition, % at 10.9 µM;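 active = inhibition above the mean inhibition of all tested compounds plus 3 SD, set per campaign, cut at about 40% in these data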;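 also: higher means more loss of mP so more displacement of Bim peptide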
Target sequence (Q07820 whole entry, looked up): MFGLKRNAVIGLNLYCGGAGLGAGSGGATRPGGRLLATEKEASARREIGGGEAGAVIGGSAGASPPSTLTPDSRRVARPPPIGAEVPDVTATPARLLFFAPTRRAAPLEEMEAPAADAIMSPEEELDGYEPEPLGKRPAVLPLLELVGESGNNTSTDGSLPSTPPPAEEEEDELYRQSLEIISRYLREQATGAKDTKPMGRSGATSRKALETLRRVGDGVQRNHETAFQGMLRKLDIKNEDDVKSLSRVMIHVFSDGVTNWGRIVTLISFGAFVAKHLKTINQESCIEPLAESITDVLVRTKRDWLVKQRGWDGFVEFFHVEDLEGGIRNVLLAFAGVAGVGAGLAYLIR
GLD-1 RNA inh = GLD-1-TGE RNA interaction inhibition (C. elegans) | Q17339 | purified GLD-1 + fluorescein TGE RNA, fluorescence polarization | inhibition, % at 5.96 µM | actives 0.44% (n = 320,000);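 active = percent inhibition above a per-plate cutoff, the plate mean of test compounds plus 3 SD, cut at about 30% in these data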
LANA-H2B inh = blocks KSHV LANA binding to histone H2A/H2B; inhibition, % (test concentration not listed); cell-free LANA-H2A/H2B peptide, fluorescence polarization; Q9QR71; actives 0.6% (n = 320,000); in the data active = inhibition mostly above about 10%, no sharp cut-off; inactive = mostly below about 6.7%
MEX-5 binding = C. elegans MEX-5 TCR-2 RNA binding activity; Q9XUB2; MEX-5/FITC-TCR2 RNA binding, fluorescence polarization; hits give low values; activity score (negative = inhibition of binding), % at 10 µM; actives 0.38% (n = 300,000); AID 1832;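 active = inhibition past about -25% in most replicates, and total fluorescence under double the plate's negative control median, limit read from the data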
BCLXL inh = inhibitors of human Bcl-xL; Q07817; GST-Bcl-xL / FITC-Bim BH3 peptide fluorescence polarization; inhibition, % at 10.9 µM; actives 0.7% (n = 320,000); AID 2129;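 active = inhibition above the mean of all tested compounds plus 3 SD, cutoff set per campaign, cut at about 30% in these data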;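 also: inhibitors lower millipolarization by displacing the labeled peptide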
Target sequence (Q07817 whole entry, looked up): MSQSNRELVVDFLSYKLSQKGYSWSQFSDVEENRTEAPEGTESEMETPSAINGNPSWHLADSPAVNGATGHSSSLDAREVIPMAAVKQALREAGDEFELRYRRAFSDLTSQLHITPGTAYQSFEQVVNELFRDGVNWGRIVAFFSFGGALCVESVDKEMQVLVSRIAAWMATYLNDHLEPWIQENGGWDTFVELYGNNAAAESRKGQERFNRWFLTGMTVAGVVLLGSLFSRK
Each line names hits and unclear results; the compound was inactive in the other large screens; ! = not active in a repeat.

CCOC(=O)COn1c(=O)c(-c2cc3ccccc3o2)[n+]([O-])c2ccccc21	MEX-5 binding -37
Cc1ccc2c(c1)nnn2C1CCN(S(=O)(=O)c2ccc(C(=O)O)cc2)CC1	LANA-H2B inh 126
O=C(NCC(c1ccc(F)cc1)N1CCOCC1)c1nn(-c2ccccc2)c(=O)c2ccccc12 (stereo unspecified)	none (no result: MEX-5 binding)
CCNC(=O)C1CC(=O)N(Cc2ccc3c(c2)OCO3)C(=Nc2ccc(OCC)cc2)S1 (stereo unspecified)	LANA-H2B inh 63
CCc1ccc(OC(C)C(=O)Nc2ccc(S(=O)(=O)Nc3nccs3)cc2)cc1 (stereo unspecified)	none
CCn1cc(C(=O)O)c(=O)c2cnc(N3CCN(C(=S)NC(=O)c4ccccc4)CC3)nc21	LANA-H2B inh 14
COc1ccc(C(=O)Nc2ccc(N3CCCCCC3)cc2)cc1S(=O)(=O)N1CCOCC1	none (no result: MEX-5 binding)
CN1CCc2c(sc3c2C(=O)NC(c2ccccc2)N3)C1 (stereo unspecified)	BCLXL inh 41
COc1ccccc1C1C(C#N)=C(N)Oc2c1oc(CO)cc2=O (stereo unspecified)	LANA-H2B inh 12.3
CCn1c(O)c(C2=NCCCC2)c2ccccc21	none
Cc1nc2c(-c3ccc(F)cc3)c(C)nn2c(C)c1CCC(=O)N1CCN(c2ccc(F)cc2)CC1	none
CCC1(C)N=C(N)Nc2nc3cc(C)c(C)cc3n21 (stereo unspecified)	Yeast superoxide 64
CNC(=O)c1c(NC(=O)c2ccco2)sc2c1CCC2	LANA-H2B inh 83
Cc1ccc(S(=O)(=O)NNC(=S)NC(=O)c2ccc([N+](=O)[O-])cc2)cc1	MEX-5 binding -31
COc1ccc(NC(=O)[C@@H]2[C@@H]3C(=O)N(C4CCCCC4)C(=O)[C@@H]3C3c4ccccc4C=CN32)cc1 (stereo partly specified)	LANA-H2B inh 17
CC(C)OCCCn1c(=NC(=O)c2ccncc2)c(C#N)cc2c(=O)n3ccccc3nc21	BCLXL inh 34
O=C(CN(Cc1ccccc1)S(=O)(=O)c1ccc(Br)cc1)NCC1CCCO1 (stereo unspecified)	none
Cc1ccc2c(c1)C(=O)N1[C@H]3c4cc(C)ccc4OC[C@@H]3[C@H](c3ccccc3)[C@]1(C)C(=O)N2	LANA-H2B inh 104 (no result: MCL1 BIM primary, MEX-5 binding, BCLXL inh)
O=C(CCl)N(CCc1ccccc1)CCc1ccccc1	none
CC(=O)c1c[nH]c(C(=O)NCC2CCCO2)c1 (stereo unspecified)	none
O=C(c1cccc(C(F)(F)F)c1)c1c[nH]c(C(=O)NCC2CCCO2)c1 (stereo unspecified)	LANA-H2B inh active
CC(C)(C)NC(=O)CCN(/N=C/c1ccccc1F)C1=NS(=O)(=O)c2ccccc21	none
COc1cc(C2Nc3cccc4cccc(c34)N2)ccc1OC(C)=O	MCL1 BIM primary 45, BCLXL inh 39
N#CC1(NC(=O)COC(=O)/C=C/c2ccc3ccccc3n2)CCCCC1	BCLXL inh 32.2
COc1ccc(/C=N/NC(=O)COc2ccc3ccccc3c2)c(C(=O)O)c1OC	none
COc1cc(/C=N/O)c(Br)cc1OCC(=O)Nc1ccccc1C	LANA-H2B inh 16.6
O=C(NCCc1ccc(F)cc1)c1cccc2c1C(=O)c1ccc(N3CCC(Cc4ccccc4)CC3)cc1S2(=O)=O	GLD-1 RNA inh 145 (no result: MCL1 BIM primary, MEX-5 binding, BCLXL inh)
O=C(CN1CCN(c2ccccc2)CC1)N1CCc2[nH]c3ccccc3c2C1	none (no result: MEX-5 binding)
CCOc1cc(C2C3=C(CCCC3=O)Nc3nc(C(=O)OC)nn32)ccc1OC (stereo unspecified)	LANA-H2B inh 19.6
COC/C=C/C1=CC2=CC(=O)C(C)(OC(=O)c3cnc4ccccc4n3)C(=O)C2=CN1CCCCO (stereo unspecified)	none
Cc1cc(C(=O)OCC(=O)Nc2c(Cl)cccc2C(F)(F)F)c(C)o1	BCLXL inh 46
O=C(C[C@@H]1C/C=C\CC[C@@H](Cc2ccc(F)cc2)C(=O)OC[C@@H](Cc2ccccc2)NC1=O)NCCO	none (no result: MCL1 BIM primary, MEX-5 binding, BCLXL inh)
COc1ccc(-c2cc(C(F)(F)F)c(C#N)c(SCC(=O)Nc3nc(C)co3)n2)cc1	none
CCCOc1ccc(N2C(=O)CC(NCCNc3ccc(S(=O)(=O)CC)cc3)C2=O)cc1 (stereo unspecified)	BCLXL inh 59
Cc1cc(C)cc(NC(=S)NC(=O)Cc2ccccc2)c1	none
CN(C)C=Nc1nonc1-c1ccccc1	none
Cn1cccc1/C=C1\SC(=O)N(c2ccc(O)cc2)C1=O	none
COc1cc(NC(=O)C2CCN(S(=O)(=O)c3cccs3)CC2)cc(OC)c1	none
O=C(NCc1ccc(OC(F)(F)F)cc1)c1cccc2c1C(=O)c1ccc(N3CCCCC3)cc1S2(=O)=O	none (no result: MCL1 BIM primary, MEX-5 binding, BCLXL inh)
CN1C=C/C(=C\c2cc[n+](C)c3ccccc23)c2ccccc21	MEX-5 binding -67 (no result: Yeast superoxide, MCL1 BIM primary, GLD-1 RNA inh, LANA-H2B inh, BCLXL inh)
COc1ccccc1NC(=O)/C(C#N)=C/c1ccncc1	none
CCOc1cccc2sc(NC(=O)CCS(=O)(=O)c3ccccc3)nc12	none
C#CCOCCOCCOCCNc1nc(N2CCN(C(=O)[C@H](CCC(=O)O)n3cc([C@@H](N)CC(N)=O)nn3)CC2)nc(N2CCN(C(=O)[C@H](CCC(=O)O)n3cc([C@@H](N)CC(N)=O)nn3)CC2)n1	LANA-H2B inh 156.0 (no result: MCL1 BIM primary, MEX-5 binding, BCLXL inh)
c1cc(Nc2cccc3nccnc23)c2nccnc2c1	MEX-5 binding -29
O=S1(=O)CCN(C(CCO)c2cccc(C(F)(F)F)c2)CC1 (stereo unspecified)	LANA-H2B inh active
COc1ccc(N(CC(=O)N/N=C/c2ccc(C(=O)O)cc2)S(=O)(=O)c2ccc(NC(C)=O)cc2)cc1	none
COc1ccccc1[C@@]1(C)ON(c2ccccc2C(F)(F)F)C1=O	none (no result: MEX-5 binding)
N#C/C(=C\c1ccccc1[N+](=O)[O-])C(=O)Nc1ccc(S(N)(=O)=O)cc1	BCLXL inh 33
CCCCCn1nc(C(=O)N(CCOC)c2c(N)n(CCCC)c(=O)[nH]c2=O)c2ccccc2c1=O	none
COc1ccc(C(=O)Nc2nnc(CC(=O)N/N=C/c3ccc(O)cc3O)s2)cc1	GLD-1 RNA inh 43, MEX-5 binding inconclusive
COC(=O)c1cc2c(-c3ccccc3)c(C)c3ccccn3c-2c1C(=O)OC	MCL1 BIM primary 43, GLD-1 RNA inh 63, BCLXL inh 47
N#CC1=C(N)Oc2ccc3ccc(O)cc3c2C1c1ccsc1 (stereo unspecified)	MEX-5 binding -47 (no result: Yeast superoxide, MCL1 BIM primary, GLD-1 RNA inh, LANA-H2B inh, BCLXL inh)
CC1CN(CC(=O)Nc2ccc([N+](=O)[O-])cc2Br)CC(C)O1 (stereo unspecified)	LANA-H2B inh active
O=C(c1cc(Cl)ccc1O)N1CCN(S(=O)(=O)Cc2ccccc2)CC1	none (no result: MCL1 BIM primary, MEX-5 binding, BCLXL inh)
COc1ccc(C(=O)NCCOc2ccccc2)cc1S(=O)(=O)N1CCOCC1	none (no result: MEX-5 binding)
O=C(NNc1ccccn1)C(=O)NNS(=O)(=O)c1ccc(F)cc1	MEX-5 binding -31
O=C(COc1ncnc2c1cnn2-c1ccccc1)Nc1ccc(S(=O)(=O)N2CCCCC2)cc1	none
CC(C)(C)OC(=O)NCCCCCNC(=O)c1nc[nH]c1C(=O)N1CCN(C(=O)OC(C)(C)C)CC1	none (no result: MEX-5 binding)
CC(=O)c1cc2ccc(O)cc2oc1=O	BCLXL inh 48
O=C(/C=C/c1ccc(O)c(O)c1)OC(Cc1ccc(O)c(O)c1)C(=O)O (stereo unspecified)	MEX-5 binding -53
CCNC(=O)/C(C#N)=C/c1c(N(Cc2ccccc2)Cc2ccccc2)nc2ccccn2c1=O	none
Clc1ccc(/C=N/NC(=Nc2ccccc2)c2ccccn2)c(Cl)c1	none
CN1[C@@H]2CC[C@H]1CC(OC(=O)C(CO)c1ccccc1)C2 (stereo partly specified)	LANA-H2B inh 36!
